Reference: PubChem BioAssay (NCATS)
Inconclusive results are not listed. Activity calls are given as the source filed them. Calls come from the whole dose curve; as a rule, active = well fitted curve in the direction sought with a large enough effect; inconclusive = small, poorly fitted or top-dose-only effect, or another doubt; inactive = no such curve, though single readings can be large; an effect the other way counts as inactive or inconclusive.

Assays:
[1] = molecular target: Luciferin 4-monooxygenase (Photinus pyralis) (UniProt P08659); assay: Biochemical firefly luciferase enzyme assay for NPC (AID 624030);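 note: purified P. pyralis luciferase at 10 nM with luciferin and ATP substrate; nearly all actives have a fitted effect of over 70% in size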
Sequence of Luciferin 4-monooxygenase (Photinus pyralis) (P08659 whole entry, looked up): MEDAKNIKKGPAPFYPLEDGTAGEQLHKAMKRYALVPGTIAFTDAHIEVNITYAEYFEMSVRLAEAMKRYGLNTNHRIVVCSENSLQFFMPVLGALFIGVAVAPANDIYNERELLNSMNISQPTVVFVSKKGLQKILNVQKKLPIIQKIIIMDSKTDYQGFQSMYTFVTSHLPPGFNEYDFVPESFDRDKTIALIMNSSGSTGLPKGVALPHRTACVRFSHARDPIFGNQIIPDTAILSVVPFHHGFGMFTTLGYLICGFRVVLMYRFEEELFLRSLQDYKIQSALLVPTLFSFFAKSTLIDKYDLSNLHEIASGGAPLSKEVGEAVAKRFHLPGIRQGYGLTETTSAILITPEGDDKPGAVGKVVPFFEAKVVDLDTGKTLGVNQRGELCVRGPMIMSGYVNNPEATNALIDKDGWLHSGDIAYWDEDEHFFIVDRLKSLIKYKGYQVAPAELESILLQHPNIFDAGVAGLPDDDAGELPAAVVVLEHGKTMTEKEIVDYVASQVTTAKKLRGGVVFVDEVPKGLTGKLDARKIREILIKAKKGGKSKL
In short: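 Counter-screen for direct inhibition of the luciferase enzyme by approved-drug library compounds, run at 10 nM enzyme in 50 mM Tris acetate (final). Luminescence was read within 5 min of enzyme-buffer addition and normalized to PTC124 versus DMSO (0%).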

[2] = S16 Schwann cell PMP22 intronic element firefly luciferase assay (AID 624032); note: nearly all actives have a fitted effect of over 30% in size
In short: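 Rat S16 Schwann cells stably carrying a PMP22 intronic element-driven Fluc reporter were seeded overnight, then exposed to compounds for 24 h at 37 °C. Luminescence was normalized to PTC124 (positive control) and DMSO (0% activity).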

CP215 = assay: qHTS profiling for inhibitors of Plasmodium falciparum proliferation (AID 504749); note: nearly all actives have a fitted effect of over 60% in size; settings: P. falciparum in erythrocytes, SYBR Green DNA, 72 h; series mostly up to 28.7 µM
In short: (§1)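 Fluorescence of SYBR Green-bound parasite DNA, read at 485/535 nm, served as the growth measure. Infected erythrocytes were cultured with compound 72 h; artemisinin (0.29 uM) and DMSO wells defined the normalization range.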

CP262 = assay: as above; settings: P. falciparum in erythrocytes, SYBR Green DNA, 72 h; series mostly up to 28.7 µM
In short: as §1

CP265 = assay: as above; settings: P. falciparum in erythrocytes, SYBR Green DNA, 72 h; series mostly up to 28.7 µM
In short: as §1

CP268 = assay: as above; settings: P. falciparum in erythrocytes, SYBR Green DNA, 72 h; series mostly up to 28.7 µM
In short: as §1

CP269 = assay: as above; settings: P. falciparum in erythrocytes, SYBR Green DNA, 72 h; series mostly up to 28.7 µM
In short: as §1

CP297 = assay: as above; settings: P. falciparum in erythrocytes, SYBR Green DNA, 72 h; series mostly up to 28.7 µM
In short: as §1

CP315 = assay: as above; settings: P. falciparum in erythrocytes, SYBR Green DNA, 72 h; series mostly up to 28.7 µM
In short: as §1

CP325 = assay: as above; settings: P. falciparum in erythrocytes, SYBR Green DNA, 72 h; series mostly up to 28.7 µM
In short: as §1

CP329 = assay: as above; settings: P. falciparum in erythrocytes, SYBR Green DNA, 72 h; series mostly up to 28.7 µM
In short: as §1

FAB9 = assay: as above; settings: P. falciparum in erythrocytes, SYBR Green DNA, 72 h; series mostly up to 28.7 µM
In short: as §1

JCK = assay: as above; settings: P. falciparum in erythrocytes, SYBR Green DNA, 72 h; series mostly up to 28.7 µM
In short: as §1

PC15 = assay: as above; settings: P. falciparum in erythrocytes, SYBR Green DNA, 72 h; series mostly up to 28.7 µM
In short: as §1

Measured: Potency

CN1[C@H]2CC(OC(=O)[C@H](CO)c3ccccc3)C[C@H]1[C@H]1O[C@H]12 (some centres undefined)
inactive: all assays above
